Measured values from PMC7826789 (International Journal of Molecular Sciences, 2021).

test system: TNIK; conditions: Compound Concentration (nM):1000
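Note: KINOMEscan scanMAX binding as percent activity remaining versus control; lower means stronger binding.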

| SMILES | Percent Control [%] |
| --- | --- |
| CN1CCN(C(=O)c2ccc(NC(=O)Nc3ccc(N(C)c4ccnc(Nc5ccc(CS(C)(=O)=O)cc5)n4)cc3)cc2)CC1.Cl [GW830263A] | 23 |
| COc1cc2ncnc(Nc3ccc4c(cnn4Cc4ccccc4)c3)c2cc1OC.Cl [GW282449A] | 100 |
| CC1=C(C(=O)Nc2ccc3[nH]ncc3c2)C(c2ccc3ccccc3c2)CC(=O)N1 (stereo not shown) [GSK270822A] | 85 |
| O=C(Nc1n[nH]c2nc(-c3ccc(O)cc3)c(Br)cc12)C1CC1 [SB-725317] | 72 |
| CCS(=O)(=O)c1ccc(OC)c(Nc2ncc(-c3cccc(F)c3)o2)c1 [GW621970X] | 82 |
| COc1ccc2cc(-c3c(-c4ccncc4)nc(-c4ccc(S(C)(=O)=O)cc4C)n3C)ccc2c1 [SB-633825] | 54 |
| COc1ccccc1-c1cc(/C=C2\C(=O)Nc3ncc(Br)cc32)cc(Br)c1O [GW442130X] | 71 |
| CN(C)c1cc2c(Nc3ccc4c(cnn4Cc4ccccc4)c3)ncnc2cn1 [GW282974X] | 100 |
| COc1ccc2[nH]c3c4[nH]c5ccc(OC)cc5c4c4c(c3c2c1)C(=O)NC4=O [GW296115X] | 3 |
| COc1cccc(-n2ncc3c(N/N=C/c4ccncc4)ncnc32)c1 [GW784752X] | 97 |
| CC1=C(C(=O)Nc2ccc3[nH]ncc3c2)C(c2ccc(Cl)c(Cl)c2)CC(=O)N1 (stereo not shown) [GSK299115A] | 100 |
| COc1ccc(COc2ccc(Cc3cnc(N)nc3N)cc2OC)cc1 [GW632580X] | 100 |
| NS(=O)(=O)c1ccc(N/N=C2\C(=O)Nc3ccc(Cl)cc32)cc1 [GW280670X] | 47 |
| COc1cccc(-c2c[nH]c3c(N/N=C/c4ccncc4)ncnc23)c1 [GW814408X] | 51 |
| COC(=O)Nc1nc2ccc(Oc3ccc(NC(=O)Nc4cc(C(F)(F)F)ccc4F)cc3)cc2s1.Cl [GW693917A] | 74 |
| COc1ccc2c(-c3ccnc(Nc4cccc(OC(F)(F)F)c4)n3)cnn2n1 [GW810372X] | 100 |
| NS(=O)(=O)c1ccc(N/N=C2\C(=O)Nc3ccc(-c4cnco4)cc32)cc1 [GW276655] | 26 |
| Cl.c1ccc(Cc2nc3ccc(Nc4ncnc5ccccc45)cc3[nH]2)cc1 [GR269666A] | 100 |
| C/C(Nc1ccc(S(N)(=O)=O)cc1)=C1/C(=O)Nc2ccccc21 [GW335962X] | 18 |
| COc1cc(N2CCN(C(C)C)CC2)ccc1Nc1nc(Nc2ccc(F)cc2C(=O)NC[C@@H](O)CO)c2cc[nH]c2n1 [GSK1392956A] | 72 |

| SMILES | Percent Control [%] |
| --- | --- |
| Nc1ncnc2occ(-c3ccc(NC(=O)Nc4cc(C(F)(F)F)ccc4F)cc3)c12 [GW770249X] | 59 |
| CC(C)COC(=O)c1ccc2c(c1)/C(=C/Nc1ccc(S(N)(=O)=O)cc1)C(=O)N2 [GW416981X] | 58 |
| Cl.O=C(Nc1ccc(Oc2ccc3[nH]c(NC(=O)c4ccccc4)nc3c2)cc1)Nc1cc(C(F)(F)F)ccc1F [GW709042A] | 100 |
| CCc1ccc(Oc2nccc(-c3c(-c4ccc(F)cc4)ncn3C3CCNCC3)n2)cc1 [SB-242719] | 66 |
| COc1cc(C)c(N(C)C(=O)CN(C)C)cc1Nc1nc(Nc2cccc(F)c2C(N)=O)c2cc[nH]c2n1 [GSK2219385] | 98 |
| NS(=O)(=O)c1ccc(Nc2ncc(-c3ccccc3)o2)cc1 [GW572399X] | 52 |
| CCS(=O)(=O)c1ccc(OC)c(Nc2ncc(-c3cccc(OC)c3)o2)c1 [GW580509X] | 75 |
| C[C@@H](Oc1cc(-n2cnc3ccc(OC4CCN(C)CC4)cc32)sc1C(N)=O)c1ccccc1Cl [GSK579289A] | 75 |
| COc1cc2ncn(-c3cc(O[C@H](C)c4ccccc4Cl)c(C(N)=O)s3)c2cc1OC [GSK237701A] | 99 |
| O=C1Nc2ccc(C(=O)c3ccco3)cc2C1=Cc1cc(Cl)c(O)c(Cl)c1 [GW406108X] | 24 |
| Cc1cc(O)cc(C)c1/C=C/c1cncc(C(N)=O)c1 [GW435821X] | 100 |
| COc1cc(/C=N/Nc2ncnc3[nH]ncc23)ccc1O [GW578748X] | 94 |
| COc1cc(C=NNc2ncnc3c2cnn3-c2ccccc2)ccc1O [GW513184X] | 84 |
| NS(=O)(=O)c1ccc(N/N=C2\C(=O)Nc3ccc(C(=O)NCCc4c[nH]cn4)cc32)cc1 [GW300660X] | 100 |
| Cl.O=C(Nc1ccc(Oc2ccc3[nH]c(NC(=O)c4ccco4)nc3c2)cc1)Nc1cc(C(F)(F)F)ccc1F [GW683134A] | 100 |
| CN(C)CCNC(=O)Nc1ccc(N(C)c2ccnc(Nc3ccc(CS(C)(=O)=O)cc3)n2)cc1.Cl [GW830900A] | 49 |
| CCn1c(-c2nonc2N)nc2c(C#CC(C)(C)O)nc(OCCNC)cc21.Cl [GSK949675] | 100 |
| NS(=O)(=O)c1ccc(N/N=C2\C(=O)Nc3ccc(C(=O)NCc4ccncc4)cc32)cc1 [GW300657X] | 82 |
| Cl.O=S1CCN(Cc2ccc(-c3ccc4ncnc(Nc5ccc(OCc6ccccc6)c(F)c5)c4c3)o2)CC1 [GW576924A] | 100 |
| Cl.O=C(O[C@H]1CN[C@H](C#Cc2cc3ncnc(Nc4ccc5c(cnn5Cc5ccccc5)c4)c3s2)C1)N1CCOCC1 [GSK200398A] | 96 |
